The results in this text go back to PubChem BioAssay (NCATS).

A short description of assay [1]: S16 Schwann cell viability assay (CellTiter-Glo assay) (AID 624031).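 Further: native untransfected S16 rat Schwann cells; cellular ATP luminescence as a viability measure; nearly all actives have a fitted effect of over 70% in size.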 Conditions: S16 rat Schwann cells viability, 24 h; series mostly up to 25.7 µM. The procedure, abridged:
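Concentration-effect curves come from CellTiter-Glo luminescence of S16 rat Schwann cells after 24 h compound exposure. Each reading was normalized to DMSO wells (0%) and wells without cells, and curves were ranked by r2 and response magnitude.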
For orientation: In ATP-based viability assays light output follows the ATP content of the culture.

Another assay relates to 3D7. Put plainly: qHTS profiling for inhibitors of Plasmodium falciparum proliferation (AID 504749). Further: nearly all actives have a fitted effect of over 60% in size. Further: potency means the concentration at half of the fitted maximal effect. Conditions: P. falciparum in erythrocytes, SYBR Green DNA, 72 h; series mostly up to 12.8 µM. The procedure, abridged: (§1)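 Quantitative HTS: compounds pinned into medium, infected erythrocytes added (0.3% parasitemia, 2.5% hematocrit), 72 h culture at 37 C under 5% CO2. Saponin/Triton lysis with SYBR Green I, overnight RT, then fluorescence read.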
A general note: In qHTS, concentration-response curves come from the screen itself.

For a further assay, the system named is AS120. The description is as above. Conditions: P. falciparum in erythrocytes, SYBR Green DNA, 72 h; series mostly up to 12.8 µM. The method, boiled down: as §1
In a further assay the test system is ATS189. The assay is described as above. Conditions: P. falciparum in erythrocytes, SYBR Green DNA, 72 h; series mostly up to 12.8 µM. The method, boiled down: as §1
A further assay concerns CP185. The description is as above. Conditions: P. falciparum in erythrocytes, SYBR Green DNA, 72 h; series mostly up to 12.8 µM. The procedure, abridged:
as §1

The subject of the next assay is CP192. The description is as above. Conditions: P. falciparum in erythrocytes, SYBR Green DNA, 72 h; series mostly up to 12.8 µM. The method, boiled down:
as §1

The test system of a further assay is CP252. Described as above. Conditions: P. falciparum in erythrocytes, SYBR Green DNA, 72 h; series mostly up to 12.8 µM. The method, boiled down: as §1
The next assay relates to CP266. The assay is described as above. Conditions: P. falciparum in erythrocytes, SYBR Green DNA, 72 h; series mostly up to 12.8 µM. The method, boiled down: as §1
The next assay has as its system CP268. The description is as above. Conditions: P. falciparum in erythrocytes, SYBR Green DNA, 72 h; series mostly up to 12.8 µM. The procedure, abridged:
as §1

In the next assay the test system is CP286. Described as above. Conditions: P. falciparum in erythrocytes, SYBR Green DNA, 72 h; series mostly up to 12.8 µM. The procedure, abridged: as §1
For another assay, the system named is CP297. The description is as above. Conditions: P. falciparum in erythrocytes, SYBR Green DNA, 72 h; series mostly up to 12.8 µM. The method, boiled down: as §1
A further assay has as its system CP315. Described as above. Conditions: P. falciparum in erythrocytes, SYBR Green DNA, 72 h; series mostly up to 12.8 µM. The procedure, abridged:
as §1

The test system of a further assay is Dd2. The assay is described as above. Conditions: P. falciparum in erythrocytes, SYBR Green DNA, 72 h; series mostly up to 12.8 µM. The procedure, abridged: as §1
The next assay concerns ECU. Described as above. Conditions: P. falciparum in erythrocytes, SYBR Green DNA, 72 h; series mostly up to 12.8 µM. The procedure, abridged: as §1
The next assay has as its system HB3. The description is as above. Conditions: P. falciparum in erythrocytes, SYBR Green DNA, 72 h; series mostly up to 12.8 µM. The method, boiled down:
as §1

The next assay relates to N140. The assay is described as above. Conditions: P. falciparum in erythrocytes, SYBR Green DNA, 72 h; series mostly up to 12.8 µM. The procedure, abridged:
as §1

The next assay concerns PAD. The description is as above. Conditions: P. falciparum in erythrocytes, SYBR Green DNA, 72 h; series mostly up to 12.8 µM. The method, boiled down: as §1
For a further assay, the system named is PC15. Described as above. Conditions: P. falciparum in erythrocytes, SYBR Green DNA, 72 h; series mostly up to 12.8 µM. The procedure, abridged:
as §1

The subject of the next assay is TAB113. The assay is described as above. Conditions: P. falciparum in erythrocytes, SYBR Green DNA, 72 h; series mostly up to 12.8 µM. The procedure, abridged: as §1
The subject of the next assay is W2. The description is as above. Conditions: P. falciparum in erythrocytes, SYBR Green DNA, 72 h; series mostly up to 12.8 µM. The procedure, abridged: as §1

Inconclusive results are not listed. Calls of active or inactive are those of the source. The call rests on the fitted dose curve; in most records, active means well fitted curve in the direction sought with a large enough effect; inconclusive means small, poorly fitted or top-dose-only effect, or another doubt; inactive means no such curve, though single readings can be large; an effect the other way counts as inactive or inconclusive.

In the case of `CN[C@H]1[C@H](O)[C@@H](O[C@@H]2[C@H](O)[C@@H](O[C@H]3OC(CN)=CC[C@H]3N)[C@@H](N)C[C@H]2N)OC[C@@]1(C)O`, the result in [1] was inactive. Moreover, the Potency result with 3D7, in the assay with AS120, in the assay with ATS189, with CP185, in the assay with CP192 and in the assay on CP252 was “inactive” each time. In addition, the Potency entry in the assay on CP266, with CP268, in the assay on CP286, with CP297, in the assay on CP315 and in the assay on Dd2 was “inactive” in each case. The Potency entry with ECU, in the assay with HB3, in the assay with N140, with PAD, with PC15 and in the assay on TAB113 was “inactive” throughout. Further, the Potency result in the assay on W2 is “inactive”.

As for `CN1C(=O)C[C@H](c2ccccc2)C1=O`, the Potency result in the assay on 3D7, with ATS189, in the assay with CP192, in the assay with CP252, with CP266 and in the assay on CP268 was “inactive” each time. For the same compound, the Potency result in the assay on CP286, in the assay with CP297, in the assay with CP315, in the assay with Dd2, in the assay with ECU and in the assay on HB3 was “inactive” throughout. Moreover, the Potency entry in the assay on N140, in the assay on PAD, in the assay on PC15 and in the assay with W2 was “inactive” in each case.

Consider `O=C(N/N=C\c1ccc([N+](=O)[O-])o1)c1ccc(O)cc1`, for which the Potency was 1.58 µM (active) with 3D7; 2.82 µM (active) in the assay with AS120; 3.16 µM (active) in the assay on ATS189; 2.24 µM (active) in the assay on CP185; 3.16 µM (active) in the assay on CP252; 5.73 µM (active) with CP268. In addition, the Potency with CP286 is 2.51 µM (active); in the assay with CP297, 3.22 µM (active); in the assay with CP315, 5.73 µM (active); in the assay on Dd2 it was 3.55 µM (active); in the assay with ECU, 1.78 µM (active); in the assay with HB3, 3.55 µM (active). Further, the Potency was 3.16 µM (active) with N140; 2.51 µM (active) in the assay on PAD; 2.82 µM (active) in the assay with PC15; 3.16 µM (active) in the assay on TAB113; 1.81 µM (active) with W2.

Take `NC[C@@H]1O[C@H](O[C@H]2[C@H](O)[C@H](O[C@@H]3O[C@H](CO)[C@@H](O)[C@H](N)[C@@H]3O)[C@@H](N)C[C@H]2N)[C@@H](O)[C@H](O)[C@@H]1O`: in assay [1], the compound was called inactive. The Potency result with 3D7, with AS120, in the assay on ATS189, in the assay with CP185, in the assay with CP192 and with CP252 was “inactive” throughout. Also, the Potency entry with CP266, in the assay on CP268, in the assay with CP286, in the assay on CP297, in the assay on CP315 and in the assay with Dd2 was “inactive” in each case. Also, the Potency result in the assay with ECU, in the assay with HB3, with N140, in the assay on PAD, in the assay on PC15 and in the assay on TAB113 was “inactive” throughout. The Potency entry in the assay on W2 was “inactive”.

As to `CC(C)(C)NC(=O)[C@@H]1CC[C@@H]2[C@@H]3CC[C@@H]4NC(=O)C=C[C@@]4(C)[C@H]3CC[C@]21C`, the compound was classed as inactive in assay [1]. Moreover, the Potency entry with 3D7, in the assay on AS120, in the assay on ATS189, in the assay on CP185, in the assay on CP192 and in the assay with CP252 was “inactive” in each case. The Potency result in the assay with CP266, with CP268, in the assay on CP286, in the assay with CP297, in the assay on CP315 and in the assay on Dd2 was “inactive” each time. The Potency entry in the assay on ECU, in the assay on HB3, in the assay on N140, in the assay with PAD, with PC15 and in the assay on TAB113 was “inactive” in each case. Besides, in the assay with W2, the Potency result was “inactive”.

For the compound `CC1=C(C(=O)O)N2C(=O)[C@@H](NC(=O)[C@@H](N)c3ccc(O)cc3)[C@@H]2SC1`, in [1], the call was inactive. In addition, the Potency result in the assay with 3D7, with AS120, in the assay on ATS189, with CP185, in the assay with CP192 and with CP252 was “inactive” each time. The Potency entry in the assay with CP266, in the assay on CP268, in the assay with CP286, with CP297, in the assay on CP315 and in the assay on Dd2 was “inactive” throughout. For the same compound, the Potency entry in the assay on ECU, in the assay on HB3, in the assay on N140, with PAD, in the assay on PC15 and in the assay with TAB113 was “inactive” in each case. In addition, the Potency result in the assay with W2 was “inactive”.

As for `NC[C@@H]1O[C@H](O[C@@H]2[C@H](O[C@@H]3O[C@H](CO)[C@@H](O)[C@@H]3O)[C@@H](O)[C@@H](N)C[C@H]2N)[C@@H](N)[C@H](O)[C@@H]1O`, in assay [1], the compound was classed as inactive. The Potency entry with 3D7, with AS120, with ATS189, in the assay on CP185, with CP192 and in the assay with CP252 was “inactive” in each case. For the same compound, the Potency entry in the assay with CP266, in the assay with CP268, in the assay on CP286, in the assay with CP297, in the assay on CP315 and with Dd2 was “inactive” throughout. The Potency entry with ECU, with HB3, in the assay with N140, in the assay with PAD, with PC15 and with TAB113 was “inactive” in each case. For the same compound, the Potency result in the assay on W2 was “inactive”.

As to `CN(C)CCOC(=O)[C@@H](c1ccccc1)C1(O)CCCC1`, in [1], the outcome was inactive. The Potency entry with 3D7, with AS120, in the assay on ATS189, with CP185, in the assay on CP192 and in the assay with CP252 was “inactive” each time. For the same compound, the Potency entry with CP268, with CP286, in the assay with CP315, in the assay with ECU, in the assay on HB3 and in the assay with N140 was “inactive” in each case. Moreover, the Potency entry in the assay on PAD, in the assay with PC15 and in the assay with TAB113 was “inactive” each time. In addition, the Potency in the assay on W2 was 8.49 µM (active).

On to `NCc1ccccc1CC(=O)N[C@@H]1C(=O)N2C(C(=O)O)=C(CSc3nnnn3CC(=O)O)CS[C@@H]12`, for which the result in assay [1] was inactive. Moreover, the Potency entry in the assay with 3D7, with AS120, in the assay on ATS189, in the assay with CP185, with CP192 and in the assay with CP252 was “inactive” each time. The Potency entry in the assay with CP266, with CP268, with CP286, in the assay on CP297, in the assay with CP315 and in the assay with Dd2 was “inactive” throughout. Also, the Potency result in the assay on ECU, in the assay on HB3, with N140, with PAD, in the assay with PC15 and in the assay on TAB113 was “inactive” each time. Besides, the Potency result with W2 is “inactive”.

On to `O=C1O[C@@H]([C@@H](O)CO)[C@@H](O)[C@H]1O`, for which the Potency result with 3D7, in the assay with AS120, in the assay on ATS189, in the assay with CP185, with CP192 and in the assay on CP252 was “inactive” in each case. Further, the Potency result in the assay with CP266, in the assay on CP268, with CP286, with CP297, in the assay with CP315 and in the assay with Dd2 was “inactive” each time. Further, the Potency result in the assay on ECU, in the assay with HB3, with N140, in the assay with PAD, in the assay with PC15 and in the assay with TAB113 was “inactive” in each case. Also, the Potency result in the assay with W2 was “inactive”.

In the case of `CC[C@H](Cc1c(I)cc(I)c(N)c1I)C(=O)O`, the compound was classed as inactive in assay [1]. In addition, the Potency result in the assay with 3D7, with AS120, in the assay on ATS189, with CP185, with CP192 and with CP252 was “inactive” throughout. Moreover, the Potency entry in the assay with CP266, in the assay with CP268, with CP286, in the assay on CP297, with CP315 and in the assay on Dd2 was “inactive” in each case. Further, the Potency entry in the assay with ECU, in the assay on HB3, with N140, with PAD, with PC15 and in the assay with TAB113 was “inactive” in each case.
